These results are taken from the supplement of paper PMC13380429.

The subject of experiment [1] is Vero E6 infected with SARS-CoV-2. Kind of experiment: morphology score (similarity to uninfected cells); higher = more like uninfected cells. The following applies: 24 h.
Experiment [2] shares this test system. In words: SARS-CoV-2 infection rate relative to infected DMSO; higher = more infection, active = 60 or less. The following applies: 24 h.

Structures are written as SMILES.

In the case of `O=C1CCC[C@@H]2[C@H]3CCCN4CCC[C@@H](CN12)[C@@H]34` [matrine] (10 µM), in experiment [1], the morphology score is 0.0694. For the same compound, the SARS-CoV-2 infection rate in experiment [2] is 112% (inactive).
The matching figures for `O=C(O)c1ccc2[nH]cc(CCCCN3CC=C(c4ccccc4)CC3)c2c1` [carmoxirole] (10 µM): 0.0618 and 96.5% (inactive).
The matching figures for `CCC(=O)O[C@]1(C(=O)COC(C)=O)CC[C@H]2[C@@H]3C[C@H](C)C4=CC(=O)C=C[C@]4(C)[C@H]3[C@@H](O)C[C@@]21C` [methylprednisolone-aceponate] (10 µM): 0.0786 and 108% (inactive).
The corresponding values for `CCOC(=O)CC(=O)N1CCSC1COc1ccccc1OC` (stereo unspecified) [moguisteine] (10 µM) are 0.165 and 99.5% (inactive).
In the case of `O=c1nc2ccccc2c2n1CC(CN1CCN(c3ccccc3)CC1)N2` (stereo unspecified) (10 µM), the morphology score in experiment [1] was determined as 0.221. Further, the SARS-CoV-2 infection rate in experiment [2] is 93% (inactive).
The corresponding values for `CC(Cc1ccccc1)(NC(=O)CN)c1ccccc1` (stereo unspecified) [remacemide] (10 µM) are -0.124 and 113% (inactive).
The matching figures for `CCOC(=O)Nc1ccc2c(c1)N(C(=O)CCN1CCOCC1)c1ccccc1S2` [moracizine] (10 µM): 0.154 and 112% (inactive).
The corresponding values for `Cc1ccc(NC(=O)c2ccc(CN3CC[C@H](N(C)C)C3)c(C(F)(F)F)c2)cc1Nc1nccc(-c2cncnc2)n1` [bafetinib] (0.833333 µM) are 0.358 and 104% (inactive).
For `O=C1c2ccccc2C(=O)C1c1ccc(Cl)cc1` [chlorindione] (10 µM), the morphology score in experiment [1] is 0.011. In addition, the SARS-CoV-2 infection rate in experiment [2] is 102% (inactive).
The corresponding values for `NCC[C@H](O)C(=O)N[C@@H]1C[C@H](N)[C@@H](O[C@H]2O[C@H](CN)[C@@H](O)[C@H](O)[C@H]2O)[C@H](O)[C@H]1O[C@H]1O[C@H](CO)[C@@H](O)[C@H](N)[C@H]1O` [amikacin] (10 µM) are -0.122 and 91% (inactive).
The matching figures for `O[C@@H](COc1cccc2ncccc12)CN1CCN([C@@H]2c3ccccc3[C@@H]3[C@H](c4ccccc42)C3(F)F)CC1` [zosuquidar] (0.833333 µM): 0.0321 and 108% (inactive).
Regarding `CN1CCN(c2ccc(-c3cccc(CN4CCOCC4)c3)cc2NC(=O)c2c[nH]c(=O)cc2C(F)(F)F)CC1` (10 µM), in experiment [1], the morphology score worked out at 0.0309. Also, the SARS-CoV-2 infection rate in experiment [2] was 115% (inactive).
In experiment [1], `Nc1[nH]cnc2ncnc1-2` [adenine] (10 µM) returned a morphology score of 0.0482. For the same compound, the SARS-CoV-2 infection rate in experiment [2] was 102% (inactive).
The corresponding values for `CNC(=O)Oc1cccc2ccccc12` [carbaril] (10 µM) are 0.025 and 101% (inactive).
In experiment [1], `COc1ccc2c(c1)/C(=C/c1cnc[nH]1)C(=O)N2` (0.833333 µM) gave a morphology score of -0.0607. Besides, the SARS-CoV-2 infection rate in experiment [2] was 109% (inactive).
The matching figures for `c1ccc(C[C@H](c2ccccc2)N2CCCCC2)cc1` (racemic) [1-(1,2-diphenylethyl)piperidine-(+/-)] (10 µM): 0.349 and 69% (inactive).
The corresponding values for `CCCCc1nc2cc(/C=C/C(=O)NO)ccc2n1CCN(CC)CC` (10 µM) are -0.146 and 109% (inactive).
The corresponding values for `C[C@@]1(c2cc(-c3cncnc3)c(F)cc2F)CCSC(N)=N1` (10 µM) are 0.151 and 106% (inactive).
In turn, `CN(C(=O)CCCOc1ccc2[nH]c(=O)ccc2c1)C1CCCCC1` [cilostamide] (10 µM) registered a morphology score in experiment [1] of -0.131. For the same compound, the SARS-CoV-2 infection rate in experiment [2] was 103% (inactive).
The matching figures for `O=c1[nH]c([C@@H]2CCCN2)nc2c1oc1ccc(Cl)cc12` (0.833333 µM): 0.106 and 104% (inactive).
The matching figures for `COCCOc1cnc2ccn([C@H](C)c3nnc4c(F)cc(-c5cnn(C)c5)cn34)c(=O)c2c1` (10 µM): 0.0816 and 105% (inactive).
The matching figures for `C=C1/C(=C\C=C2/CCC[C@]3(C)[C@@H]([C@H](C)/C=C/C=C/C(O)(CC)CC)CC[C@@H]23)C[C@@H](O)C[C@@H]1O` [seocalcitol] (10 µM): -0.0779 and 110% (inactive).
Turning to `COc1cccc(-c2ccc([C@@H](Oc3cc(-c4ccc(C[C@H](N)C(=O)O)cc4)nc(N)n3)C(F)(F)F)cc2)c1` (10 µM), the morphology score in experiment [1] turned out to be 0.0975. For the same compound, in experiment [2], the SARS-CoV-2 infection rate is 102% (inactive).
In turn, `CC[C@H](C)[C@H](NC(=O)[C@H](Cc1ccc(O)cc1)NC(=O)[C@@H](NC(=O)[C@H](CCCNC(=N)N)NC(=O)[C@@H](N)CC(=O)O)C(C)C)C(=O)N[C@@H](Cc1c[nH]cn1)C(=O)N1CCC[C@H]1C(=O)O` (10 µM) came in with a morphology score in experiment [1] of 0.109. The SARS-CoV-2 infection rate in experiment [2] was 104% (inactive).
The corresponding values for `CN1CCN(Cc2ccc(-c3cnc4[nH]cc(-c5ccc6[nH]ccc6c5)c4c3)cc2)CC1` (0.833333 µM) are 0.84 and 61% (inactive).
The corresponding values for `N[C@H](CO)C(=O)O` [D-serine] (10 µM) are 0.0301 and 104% (inactive).
The matching figures for `Cc1cc2sc(NC(=O)Cc3ccccc3)nc2cc1Cl` (10 µM): 0.407 and 76.5% (inactive).
The compound `On1ncc(C2CCNCC2)c1-c1cccc(-c2ccccc2)c1` (10 µM) gave a morphology score in experiment [1] of 0.0231. Also, the SARS-CoV-2 infection rate in experiment [2] was 108% (inactive).
